In PubChem BioAssay (NCATS):
“And” between values parts separate entries of the source, which are not always exact repeats. Equal entries are not always repeated. Unmarked numbers belong to inactive results. Inconclusive results are not listed. Where a call stands in place of a potency, no number is given. The source made the active and inactive calls. Calls follow the shape of the dose curve; as a rule, active = well fitted curve in the direction sought with a large enough effect; inconclusive = small, poorly fitted or top-dose-only effect, or another doubt; inactive = no such curve, though single readings can be large; an effect the other way counts as inactive or inconclusive.

Experiments:
[1] = target: Tyrosine-protein kinase Yes (Homo sapiens) (UniProt P07947); test: qHTS for small molecule inhibitors of Yes1 kinase: Primary Screen (AID 686947); also: nearly all actives have a fitted effect of over 60% in size; also: potency is read from the fitted curve at half-maximal effect
Procedure, shortened: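 ADP-Glo luminescence readout; final 4 nM Yes1, 0.1 mM ATP, 0.3 mg/mL poly(E4Y), Tris pH 7.5, MgCl2, DTT, Brij-35. 20 min compound preincubation, 60 min reaction at RT. Normalized to DMSO wells with and without enzyme.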

[2] = qHTS for small molecule inhibitors of Yes1 kinase: Counter Assay (AID 686950);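 also: no kinase present so only ADP-Glo detection of a fixed ADP amount is tested; luminescence from ADP-Glo reporting ADP in a fixed ATP and ADP mixture; series mostly up to about 77 µM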
Procedure, shortened: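 Luminescence read-out from ADP-Glo quantifies a fixed ADP amount (0.02 mM ADP with 0.08 mM ATP) after 60 min at room temperature; signal is normalized between DMSO wells with ATP/ADP and with 0.1 mM ATP alone.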

[3] = qHTS Assay for Identifying Gametocytocidal Compounds (AID 743244); also: potency is read from the fitted curve at half-maximal effect;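 as to max response: actives lower the fluorescent signal which means gametocytes are killed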; details: P. falciparum 3D7 stage III-V gametocytes, alamarBlue, 72 h; max response: active compounds read low
Procedure, shortened: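 In this qHTS viability screen, late-stage 3D7 gametocytes are incubated with compound for 72 h, then with alamarBlue for 24 h; reduced resorufin fluorescence marks killing.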

[4] = target: Arylsulfatase A (Homo sapiens) (UniProt P15289); test: qHTS screen for enhancers of Arylsulfatase A (ASA1): LOPAC Validation Assay (AID 720538)
Procedure, shortened: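 First, ASA-I179S fibroblasts from an MLD patient adhered for 6 hrs. Next, compounds were added for 48h. Then pNCS substrate (0.5mM final) with lysis buffer reacted 14h at room temperature before NaOH stop and fluorescence measurement.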

[5] = qHTS for compounds that reverse cellular toxicity of Amyloid beta (A-beta) peptide in yeast: LOPAC Validation Assay (AID 720559)
Procedure, shortened: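 Activity is expressed relative to DMSO and an equimolar ferric chloride/clioquinol mix. Compounds were pinned into medium with A-beta-expressing yeast, grown 48 hr at 30 C, then read by absorbance at 600 nm.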

[6] = qHTS for Activators of Parkin Expression: LOPAC Validation Assay (NLuc Reporter) (AID 720572)
Description: Parkin is an E3 ubiquitin ligase localized in the cytosol of cells expressed in many tissues, including brain, skeletal muscle, heart and liver tissues. One hour after stress induction by mitochondrial uncouplers (which mimic mitochondria damage by decreasing the mitochondrial inner membrane electrochemical gradient that is used to produce ATP), Parkin translocates from the cytosol to mitochondria in many cultured cell types, including neurons and HeLa cells. Administration of other mitochondrial poisons, such as Paraquat and azide in cells lacking mitochondrial DNA (mtDNA), induces Parkin translocation to mitochondria. […]
A cell based qHTS in 1536 well format was developed assess modulation of Parkin expression using a neuronal cell line that stably expresses a stably expresses a luminescent coincidence reporter (FLuc and NLuc reporters) behind the Parkin promoter. The LOPAC library is used to validate the assay for quantitative high-throughput screening. […]
Five microliters (1,500 cells/well) of the Parkin coincidence reporter cells were seeded to 1536 well assay plates (Greiner Catalog # 789173-F) and incubated at 37 C, 5% CO2 for 24 hours. […] The FLuc luminescence signal was obtained using the PerkinElmer ViewLux plate imager and then 2 uL of NanoLuc detection reagent was added to the plates. […]

[7] = qHTS for Activators of Parkin Expression: LOPAC Validation Assay (FLuc Reporter) (AID 720573; also: potency is read from the fitted curve at half-maximal effect); details: Cell line, PRKN promoter firefly luciferase reporter
Procedure, shortened: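 A neuronal cell line harbouring FLuc and NLuc reporters behind the Parkin promoter was exposed to compounds for 24 h. Firefly luciferase signal, measured after 10 min with detection reagent, was scaled to DMSO and positive-control wells.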

[8] = target: T1, Hexokinase-4 (Homo sapiens) + Glucokinase regulatory protein (Homo sapiens) (UniProt P35557+Q14397); test: qHTS assay for inhibitors of recombinant human GCK-GKRP interaction: Diaphorase-coupled assay (AID 743205)
Procedure, shortened: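 Inhibitors of the GCK–GKRP complex relieve GKRP suppression of GCK, detected through a G6PDH–diaphorase cascade reducing resazurin. Human GST-GCK and FLAG-GKRP are used at 10 nM with 5 mM glucose and 0.4 mM ATP.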

[9] = target: T1, Hexokinase-4 (Homo sapiens) + Glucokinase regulatory protein (Homo sapiens); test: qHTS assay for inhibitors of recombinant human GCK-GKRP interaction: ADP-Glo assay (AID 743206)
Procedure, shortened: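 GST-GCK and FLAG-GKRP (15 nM each in the dispensed mix, with 2 uM S6P) react with 0.4 mM ATP and 5 mM glucose (final) in Hepes pH 7.6 for 60 min at room temperature. ADP is measured by ADP-Glo luminescence.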

[10] = target: T1, Hexokinase-4 (Homo sapiens) + Glucokinase regulatory protein (Homo sapiens); test: qHTS assay for inhibitors of recombinant human GCK-GKRP interaction: HTRF assay (AID 743207)
Procedure, shortened: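 Steps: dispense GCK–GKRP complex (5 nM each, GST- and FLAG-tagged) with 2 uM S6P; pin in compounds; add XL665/Eu-cryptate-labelled antibodies; incubate 60 min at room temperature; read time-resolved FRET at 665 and 615 nm.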

Tyrosine-protein kinase Yes (Homo sapiens), sequence (P07947 whole entry, looked up): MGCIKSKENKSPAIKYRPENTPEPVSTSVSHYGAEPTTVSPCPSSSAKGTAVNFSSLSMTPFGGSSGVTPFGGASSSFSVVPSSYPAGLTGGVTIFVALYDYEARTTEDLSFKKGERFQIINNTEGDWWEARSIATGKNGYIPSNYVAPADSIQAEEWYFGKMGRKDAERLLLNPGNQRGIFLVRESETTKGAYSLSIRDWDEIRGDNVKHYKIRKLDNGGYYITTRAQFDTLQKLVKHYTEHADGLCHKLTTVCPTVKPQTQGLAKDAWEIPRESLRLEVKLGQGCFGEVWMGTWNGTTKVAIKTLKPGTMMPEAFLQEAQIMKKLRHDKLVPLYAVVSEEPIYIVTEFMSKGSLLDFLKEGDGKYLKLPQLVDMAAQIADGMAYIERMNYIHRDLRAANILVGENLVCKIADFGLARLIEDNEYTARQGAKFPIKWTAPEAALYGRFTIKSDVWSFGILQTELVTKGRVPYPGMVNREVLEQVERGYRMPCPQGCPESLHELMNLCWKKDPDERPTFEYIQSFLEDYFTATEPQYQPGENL
T1 sequence (P35557 whole entry, looked up): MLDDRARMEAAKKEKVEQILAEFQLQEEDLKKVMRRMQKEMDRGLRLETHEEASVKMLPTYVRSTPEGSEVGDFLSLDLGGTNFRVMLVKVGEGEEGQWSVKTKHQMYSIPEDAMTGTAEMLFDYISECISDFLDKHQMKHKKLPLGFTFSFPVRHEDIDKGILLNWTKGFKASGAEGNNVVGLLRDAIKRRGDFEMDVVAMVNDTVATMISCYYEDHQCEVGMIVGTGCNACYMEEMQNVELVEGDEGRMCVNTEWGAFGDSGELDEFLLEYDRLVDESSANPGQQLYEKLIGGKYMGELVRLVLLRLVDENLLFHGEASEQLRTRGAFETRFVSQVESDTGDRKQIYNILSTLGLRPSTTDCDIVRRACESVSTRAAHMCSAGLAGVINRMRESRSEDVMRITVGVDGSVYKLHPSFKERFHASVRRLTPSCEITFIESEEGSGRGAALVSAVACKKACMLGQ
T1 sequence (Q14397 whole entry, looked up): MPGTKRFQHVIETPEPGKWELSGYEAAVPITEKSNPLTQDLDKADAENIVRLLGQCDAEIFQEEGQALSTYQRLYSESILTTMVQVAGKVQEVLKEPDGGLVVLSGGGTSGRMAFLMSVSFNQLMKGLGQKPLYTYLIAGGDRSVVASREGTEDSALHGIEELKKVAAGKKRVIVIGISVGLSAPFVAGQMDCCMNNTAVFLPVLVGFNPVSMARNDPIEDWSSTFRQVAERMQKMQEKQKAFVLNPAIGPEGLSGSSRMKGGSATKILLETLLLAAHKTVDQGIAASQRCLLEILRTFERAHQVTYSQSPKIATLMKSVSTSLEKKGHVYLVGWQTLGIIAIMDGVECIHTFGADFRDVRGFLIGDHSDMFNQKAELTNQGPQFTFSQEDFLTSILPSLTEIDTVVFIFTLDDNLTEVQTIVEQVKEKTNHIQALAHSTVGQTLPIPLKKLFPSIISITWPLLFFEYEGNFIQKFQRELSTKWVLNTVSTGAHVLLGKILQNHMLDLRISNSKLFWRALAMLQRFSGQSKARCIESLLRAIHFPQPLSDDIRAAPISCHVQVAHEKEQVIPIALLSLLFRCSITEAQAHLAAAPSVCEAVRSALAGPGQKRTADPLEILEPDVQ
Arylsulfatase A (Homo sapiens), sequence (P15289 whole entry, looked up): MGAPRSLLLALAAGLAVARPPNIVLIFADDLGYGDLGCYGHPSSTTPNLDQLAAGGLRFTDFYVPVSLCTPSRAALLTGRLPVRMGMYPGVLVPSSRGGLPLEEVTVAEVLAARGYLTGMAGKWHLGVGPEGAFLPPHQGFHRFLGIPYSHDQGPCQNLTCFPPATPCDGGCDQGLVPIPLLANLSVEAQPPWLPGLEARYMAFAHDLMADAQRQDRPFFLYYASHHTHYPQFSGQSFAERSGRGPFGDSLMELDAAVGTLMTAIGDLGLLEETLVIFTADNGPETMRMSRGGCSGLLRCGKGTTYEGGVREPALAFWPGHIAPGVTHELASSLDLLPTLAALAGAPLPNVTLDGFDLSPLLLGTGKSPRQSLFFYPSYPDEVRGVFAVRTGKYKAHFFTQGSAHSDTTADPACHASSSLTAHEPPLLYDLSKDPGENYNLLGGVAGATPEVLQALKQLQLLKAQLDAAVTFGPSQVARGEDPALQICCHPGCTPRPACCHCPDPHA

## O=C(O)[C@H](Cc1c[nH]c2ccccc12)N1C(=O)c2ccccc2C1=O
[1]
  Potency: inactive
[2]
  outcome: inactive
[3]
  max response: 33.4%

## CCCCc1nc2cc(C=CC(=O)NO)ccc2n1CCN(CC)CC
[1]
  Potency: inactive
[2]
  outcome: inactive
[3]
  Potency: 3.72 µM (active)

## O=C(C=Cc1c(C(=O)O)[nH]c2cc(Cl)cc(Cl)c12)Nc1ccccc1
[1]
  Potency: inactive
[2]
  outcome: inactive
[3]
  max response: 20.3%

## Cc1cnc(Nc2ccc(F)cc2Cl)nc1-c1c[nH]c(C(=O)N[C@H](CO)c2cccc(Cl)c2)c1
[1]
  Potency: inactive
[2]
  outcome: inactive
[3]
  max response: -28.2%

## Nc1nc(Nc2ccc(S(N)(=O)=O)cc2)nn1C(=O)c1c(F)cccc1F
[1]
  Potency: 772 nM (active)
[2]
  outcome: inactive
[3]
  Potency: 11.8 µM (active)

## Cc1cn2c(-c3cn[nH]c3)cnc2c(Nc2ccc(C(=O)N3CCNCC3)cc2F)n1
[1]
  Potency: 21800 nM (active)
[2]
  outcome: inactive
[3]
  Potency: 23.5 µM (active)

## O=C(NCCCNc1nc(Nc2cccc(NC(=O)N3CCCC3)c2)ncc1I)c1cccs1
[1]
  Potency: 1.37 µM (active) and 1.22 µM (active)
[2]
  outcome: inactive
[3]
  max response: -18.4% and -12.2%

## COc1cc(C(C)C)c2c(c1)S(=O)(=O)N(COc1cc(=O)n3cccc(OCCN4CCCCC4)c3n1)C2=O
[1]
  Potency: inactive
[2]
  outcome: inactive
[3]
  max response: -3.11%

## CCN1CCN(Cc2ccc(-c3cc4c(N[C@H](C)c5ccccc5)ncnc4[nH]3)cc2)CC1
[2]
  outcome: inactive

## CN(c1ncccc1CNc1nc(Nc2ccc3c(c2)CC(=O)N3)ncc1C(F)(F)F)S(C)(=O)=O
[1]
  Potency: 194 nM (active)
[2]
  outcome: inactive
[3]
  max response: 3.79%

## c1ccc2c(CCNc3ccc(Nc4ccncc4)cc3)c[nH]c2c1
[1]
  Potency: inactive
[2]
  outcome: inactive
[3]
  Potency: 9.35 µM (active)

## CC(C)CC(=O)Nc1n[nH]c2c1CN(C(=O)C1CCN(C)CC1)C2(C)C
[1]
  Potency: 12200 nM (active)
[2]
  outcome: inactive
[3]
  Potency: 18.7 µM (active)

## C[C@@H](Oc1cc(-n2cnc3ccc(CN4CCN(C)CC4)cc32)sc1C(N)=O)c1ccccc1C(F)(F)F
[2]
  outcome: inactive

## COc1cccc2nc(-c3cccs3)nc(NN3C(=O)C=C(C)C3=O)c12
[1]
  Potency: inactive
[2]
  outcome: inactive
[3]
  max response: 19.8%

## Cc1cnc(-c2cnc(NCCNc3ccc(C#N)cn3)nc2-c2ccc(Cl)cc2Cl)[nH]1
[1]
  Potency: inactive
[2]
  outcome: inactive
[3]
  max response: 11.2%

## O=c1[nH]nc(Sc2ncc([N+](=O)[O-])s2)n1-c1ccc2c(c1)OCCO2
[1]
  Potency: inactive
[2]
  outcome: inactive
[3]
  Potency: 7.43 µM (active)

## CC=C1NC(=O)[C@H]2CSSCCC=C[C@H](CC(=O)N[C@H](C(C)C)C(=O)N2)OC(=O)[C@H](C(C)C)NC1=O
[1]
  Potency: inactive
[2]
  outcome: inactive
[3]
  Potency: 0.59 µM (active)

## CC1=C(CO)C(=O)O[C@@H]([C@@H](C)[C@H]2CC[C@H]3[C@@H]4C[C@H]5O[C@]56[C@@H](O)C=CC(=O)[C@]6(C)[C@@H]4CC[C@]23C)C1
[1]
  Potency: inactive
[2]
  outcome: inactive
[3]
  Potency: 0.372 µM (active)

## O=c1c2ccccc2nc2n1CCc1c-2[nH]c2ccccc12
[4]
  outcome: inactive
[5]
  outcome: inactive
[6]
  outcome: inactive
[7]
  Potency: 0.82 µM (active)
[8]
  outcome: inactive
[9]
  outcome: inactive
[10]
  outcome: inactive
[3]
  max response: 16.8%

## c1cc(-c2cnn3cc(-c4ccc(OCCN5CCCCC5)cc4)cnc23)ccn1
[2]
  outcome: inactive

## Cc1[nH]nc2ccc(-c3cncc(OC[C@@H](N)Cc4ccccc4)c3)cc12
[2]
  outcome: inactive

## CC[C@@H]1C(=O)N(C)c2cnc(Nc3ccc(C(=O)NC4CCN(C)CC4)cc3OC)nc2N1C1CCCC1
[2]
  outcome: inactive

## Cc1cc(Nc2cc(N3CCN(C)CC3)nc(Sc3ccc(NC(=O)C4CC4)cc3)n2)n[nH]1
[2]
  outcome: inactive
[3]
  Potency: 23.5 µM (active)

## C=CC(=O)N1CCC[C@@H](n2nc(-c3ccc(Oc4ccccc4)cc3)c3c(N)ncnc32)C1
[2]
  outcome: inactive

## CC(=O)c1c(C)c2cnc(Nc3ccc(N4CCNCC4)cn3)nc2n(C2CCCC2)c1=O
[2]
  outcome: inactive
[3]
  Potency: 7.43 µM (active)

## Cc1nc2cnc3ccc(C#Cc4cccnc4)cc3c2n1-c1ccc(C(C)(C)C#N)cc1
[2]
  outcome: inactive

## CN1CCN(c2ccc3nc(-c4c(N)c5c(F)cccc5[nH]c4=O)[nH]c3c2)CC1
[2]
  outcome: inactive

## C=CC(=O)Nc1cc2c(Nc3ccc(F)c(Cl)c3)ncnc2cc1OCCCN1CCOCC1
[2]
  outcome: inactive

## COC(=O)c1ccc2c(C(=Nc3ccc(N(C)C(=O)CN4CCN(C)CC4)cc3)c3ccccc3)c(O)[nH]c2c1
[2]
  outcome: inactive

## C[C@@H](Oc1cc(-c2cnn(C3CCNCC3)c2)cnc1N)c1c(Cl)ccc(F)c1Cl
[2]
  outcome: inactive
[3]
  Potency: 7.43 µM (active)
